aSyn yeast inh: qHTS of alpha-syn Inhibitors; Yeast expressing alpha-synuclein, growth rescue, BacTiter-Glo, 24 h; Potency, µM (top dose mostly 46.1 µM), without a hit: at the top dose growth rescue (activation), hits mostly activators; hit rate 0.14% among 370,000; AID 652106, 2013; also: % of control where 0% means no effect; nearly all actives have a fitted effect of over 65% in size
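Screening used galactose-induced yeast with toxic alpha-synuclein levels, exposed to compound for 24 hr at 30 deg C. Cell growth, read with BacTiter-Glo luminescence, gave the measured signal.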
FUS yeast rescue: qHTS for Suppressors of FUS Proteinopathy: Primary screen using FUS-linked yeast assay. S. cerevisiae FUS-expressing, growth rescue, OD600, 24 h. Potency, µM (titrated, usually from 76.6 µM), actives largely listed as activators. hit rate 0.24% among 390,000. AID 1347120, 2019;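 also: plate controls were DMSO vehicle for no effect and reference control for full effect; nearly all actives have a fitted effect of over 55% in size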
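FUS-expressing yeast, raffinose-pregrown, induced in 2% galactose minimal medium at OD 0.005; compounds in a dilution series, 24hr at 30C. Growth restoration read as absorbance at 600 nm. CP55940 positive control, DMSO negative.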
Abeta yeast res: qHTS for compounds that reverse cellular toxicity of Amyloid beta (A-beta) peptide in yeast: Primary Screen. yeast expressing A-beta42, growth rescue, OD600, 48 h; response scale: 0% DMSO, 100% iron-clioquinol control. AID 1347071, 2019. hit rate 0.063% among 410,000. Potency, µM (top dose mostly 46.1 µM), hits mostly activators; also: nearly all actives have a fitted effect of over 55% in size
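Yeast growth medium received pinned compounds, then yeast cells expressing toxic A-beta were added; plates incubated at 30 C for 48 hr. Growth read as absorbance at 600 nm, normalized to DMSO and equimolar FeCl3 plus clioquinol controls.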
TDP-43 yeast inh: qHTS of TDP-43 Inhibitors. hit rate 1.8% among 410,000. Potency, µM (series often up to 46.1 µM), inactives show at the top dose growth rescue (activation), hits mostly activators. TDP-43 expressing yeast growth rescue, BacTiter-Glo, 24 h; also: % of control where 0% means no effect; nearly all actives have a fitted effect of over 50% in size
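Galactose-induced TDP-43 yeast, OD600=0.02, compound pinned; 24 hr, 30 deg C; BacTiter-Glo luminescence for growth. Inhibitors of TDP-43 toxicity read as activators.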
The depositor's hits bear a star; i = inactive; ? = inconclusive; / = no result shown; [ ] = dose if it differs, or a comment. Compounds with a hit are over-represented: about 2.1% of the library has one in this group of screens. Calls follow the shape of the dose curve; as a rule, active = well fitted curve in the direction sought with a large enough effect; inconclusive = small, poorly fitted or top-dose-only effect, or another doubt; inactive = no such curve, though single readings can be large; an effect the other way counts as inactive or inconclusive. Potency is read from the fitted curve at half-maximal effect.

SMILES	aSyn yeast inh	FUS yeast rescue	Abeta yeast res	TDP-43 yeast inh
O=C1CCCC2=C1C1(CCCC1)N=C(Nc1nc3cc(Br)ccc3o1)N2	/	i	/	/
CCN(CC)c1ccc2c(Cl)c(Br)c(=O)oc2c1	18%	i	i	20µM*
COc1ccc(/C(N)=N/OC(=O)c2cccs2)cc1OC	3%	i	i	22µM*
COC(=O)c1cccc(CN2C(=O)SC(Nc3ccc(C)cc3)C2=O)c1 (stereo not drawn)	13%	i	?	22%
CCOc1cccc(C2C=C(c3ccc4c(c3)OCO4)NC(c3ccccc3F)N2)c1O (stereo not drawn)	0%	/	/	/
Cc1cccc(NC(=S)NNC(=O)c2ccco2)c1	-30%	i	i	-12%
N#C/C(=C\Nc1ccccc1O)c1nc2ccccc2o1	-40%	i	i	7.1µM*
O=C(c1ccc(-c2cccc(C(F)(F)F)c2)o1)N1CCN(c2ccccc2O)CC1	9%	i	?	16µM*
Cc1ccc(Cl)cc1NC(=O)CSC1=Nc2ccccc2C2=NC(Cc3ccccc3)C(=O)N12 (stereo not drawn)	/	?	i	6%
Cc1ccc(S(=O)(=O)N2CCN(c3nc(-c4ccc(CN5CCOCC5)s4)nc4ccccc34)CC2)cc1	-10%	/	/	/
CCN1C(=O)/C(=C\c2ccncc2)SC1=Nc1ccc(C)c(C)c1	10%	/	i	14µM*
CC(C)Oc1ccc(C(=O)OCC(=O)NC2CCCCCC2)cc1	1%	i	i	?
O=C(Cn1nc2ccccc2n1)N/N=C/c1cc([N+](=O)[O-])ccc1O	-10%	i	i	-8%
COc1ccc(NC(=O)C2CCN(S(=O)(=O)c3ccc4[nH]c(=O)ccc4c3)CC2)c(OC)c1	-7%	i	i	19%
COc1ccc(-c2nc(CNS(=O)(=O)c3ccc(C)cc3)cs2)cc1	/	i	i	3%
O=C(Nc1cc(C(F)(F)F)ccc1-n1cncn1)c1ccc(-c2ccccc2)cc1	-5%	i	i	14µM*
O=C(Nc1cccc(-c2nc3cc(Cl)ccc3o2)c1)c1ccc(F)cc1	-24%	i	i	-3%
O=S(=O)(c1ccc(Oc2ccc(Br)cc2)cc1)N1CCOCC1	-2%	i	i	25µM*
NC(=O)c1sc2nc3c(c(-c4ccco4)c2c1N)CCC3	10µM*	i	i	7%
O=C(NCc1ccco1)C1CCCN(S(=O)(=O)c2ccccc2[N+](=O)[O-])C1 (stereo not drawn)	/	i	/	/
O=C(CSc1nc2c(c(=O)[nH]1)CN(Cc1ccc3c(c1)OCO3)CC2)Nc1ccc(F)cc1	/	i	i	-20%
CCOC(=O)CN1C(c2ccc(O)cc2)Nc2ccc(Br)cc2C1c1ccccc1 (stereo not drawn)	14%	/	i	20µM*
CCCCn1c(SCC(=O)NCc2ccco2)nc2c(sc3ccccc32)c1=O	-9%	10µM*	i	0%
O=C(CSCc1cccc(Br)c1)N=Nc1c(O)[nH]c2ccccc12	-6%	i	i	22µM*
Cc1ccc(CSCC(=O)N2CCN(c3cc(Cl)ccc3C)CC2)cc1	/	i	i	18µM*
SMILES	aSyn yeast inh	FUS yeast rescue	Abeta yeast res	TDP-43 yeast inh
Cc1ncoc1C(=O)N1CCCC(C(=O)c2ccc(-c3ccccc3)c(F)c2)C1 (stereo not drawn)	-40%	?	i	22µM*
Clc1ccccc1Nc1ncnc2c1nc1n2CCCCC1	/	i	i	18µM*
CCOc1ccc2oc(=O)cc(CN3CCN(c4cc(C)ccc4C)CC3)c2c1	/	i	i	5%
O=C(Nc1ccc(OCc2ccccc2Cl)cc1)c1cccnc1	-2%	i	i	16µM*
COc1ccccc1Cc1c(C2CCCCC2)nc2ccc(Br)cn12	-2%	i	i	13µM*
Cc1[nH]n(-c2ccccc2)c(=O)c1/C=N/O	9%	i	i	14%
Cc1ccc(C23CC4CC(CC(CC(=O)NC(C)(C)CO)(C4)C2)C3)cc1	2%	i	i	35µM*
Cc1[nH]n(-c2ccccc2)c(=O)c1C1(C(F)(F)F)C(=O)N(c2ccccc2)C2=C1C(=O)CC(C)(C)C2 (stereo not drawn)	6%	32µM*	i	-3%
CCOc1ccccc1Nc1nnc(-c2cc3cc(OC)ccc3oc2=O)s1	/	i	i	1%[9.22 µM]
Clc1ccc(CSc2nnc(-c3ccccn3)n2Cc2cccs2)cc1Cl	11%	?	i	?
COc1ccc(NC(=O)Cn2c(=O)n(-c3ccc(C)cc3)c(=O)c3c2c2cc(C)ccc2n3C)cc1	/	i	i	11%
COc1ccc2c(c1)CC/C2=N\OC(=O)c1cccc(C)c1	-54%	/	i	5µM*
O=C(CCS(=O)(=O)c1nc(-c2cccs2)cc(C(F)(F)F)n1)Nc1cc(Br)ccc1O	?	i	i	18µM*
CCOc1ccccc1Nc1sc(C(=O)c2ccc(Cl)cc2)c(N)c1S(=O)(=O)c1ccccc1	/	i	i	0%
O=C(Nc1nc2c(Cl)cccc2s1)C1CC1	-1%	i	i	19%
CCc1ccc(NC(=O)CCS(=O)(=O)c2ccc3c(c2)n(C)c(=O)c(=O)n3C)cc1	/	i	i	17%
CC(=O)c1ccc(NC(=O)c2ccc(-c3ccc(Cl)cc3)o2)cc1	/	i	i	11µM*
COc1cccc2c(=O)c3c(cnn3C)n(C)c12	25µM*	i	?	?
COC(=O)c1cn(NC(=O)c2cnccn2)c(=O)c2ccccc12	22µM*	i	i	?
COc1ccccc1NC(=O)Cn1nc(-c2ccc(C)cc2)c2c(c1=O)CCCC2	/	i	i	32µM*
COc1ccccc1CNC(=O)CSCc1cnn(-c2ccccc2)c1-n1cccc1	14%	i	i	18µM*
O=Cc1ccc(-c2ccc(Cl)cc2Cl)[nH]1	10%	i	i	20µM*
CCOC(=O)c1sc2nc3c(cc2c1N)COC(C)(CC)C3 (stereo not drawn)	/	i	i	11µM*
O=C(Cc1c(Cl)cccc1Cl)OCC(=O)N1CCc2ccccc2C1	5%	/	i	19%
O=C(Nc1ccc(Br)cc1)C1CCN(c2ncccn2)CC1	/	i	i	?
Cc1ccc(CNC(=O)c2cccc(NC(=O)N3CCSc4ncccc43)c2)cc1	/	i	i	7%
COc1ccc(C(C(=O)NC2CCCC2)n2c(CSCCOc3ccccc3)nc3ccccc32)cc1 (stereo not drawn)	-3%	18µM*	i	5%
CCn1c(SCC(=O)NN=Cc2cc(OC)ccc2OC)nnc1-c1ccc(OC)cc1	/	i	/	/

Screens from PubChem BioAssay.
